Test results published in the OligoGym collection.

Each sequence was assayed against ZNF512B (assay: pooled miR-30 sensor sort-seq; sequence = guide strand). Settings: shRNA.
Further: reference of the scale not given here.

Sequence | sensor-assay potency score (higher = more potent)
TTTTTCTTCCCTTCTGTCTTGT | 0.00205
TTTCGTAACTGTCACAAGCTTT | -0.797
TTCGGAACCAGTTCTCTGCGTG | -0.0926
TTGGACTTGAACTGCTTCCGGC | -0.182
TAGTGTGGTAGTTGAGGCCGGC | -0.21
TTGCTGACTCCCACCTTCCGGC | -0.809
TACTTGAGCCCGTAGATGCTGG | -0.743
TTGAAGGGCATCAAGCTTCTGC | 0.255
TTTGGACTTGAACTGCTTCCGG | 0.34
TTCGTAACTGTCACAAGCTTTG | -1.03
TTGCTGACCACAATGGGCCTGC | 0.0376

The sequences below were run against ZNF517 in the same assay as above. Settings: shRNA.

Sequence | sensor-assay potency score (higher = more potent)
TTCAGCGTGTAGCTCCTGCGGA | -0.596
TCCTTGTGAAGTACACAGCCAC | -1.39
TCTTCCTGCAGAACCCTTGGGG | -0.177
TTTGGCAACAAGAAAGCCTAGT | 0.561
TTCTGGTGCTGCAGCAGCCGGG | -1.68
TTCTCTGCAGAGGAGACTCCAT | -1.52
TGCTCGTTGAGGGTGAACCTGC | -1.07
TTGAGGGTGAACCTGCGGCAGA | -1.5
TCGTTGAGGGTGAACCTGCGGC | -0.629
TCGTTCAGCGTGTAGCTCCTGC | -0.267
TTGTGAAGTACACAGCCACATC | -1.38
TTGTATCTGAACGCCTTGCCGC | -1.19

Each sequence was assayed against ZNF543 in the same assay as above. Settings: shRNA.

Sequence | sensor-assay potency score (higher = more potent)
TTCTGTGTAATCTTTGTACATA | -0.793
TTCAGAACTCATTTTCTCCAGC | 0.596
TTCTGTTGAAACTTGTTTCTGT | 0.852
TTTCACTCCAGTGTGAATCTGT | 0.767
TCTTTGTACATACACCATCATC | -1.6
TTGTACATACACCATCATCTGA | -0.467
TTCTTTTTAAACACTTTCCCGC | -0.356
TTCACTTGAGTGTGAATCCGTT | -0.0362
TAATCTTTGTACATACACCATC | -0.698
TGTAGTGTCGAATGAAACCTGG | -0.172
TAGGAATTTTTCTCTTCGCGAA | -0.467
TTTTTAAACACTTTCCCGCATT | -0.669

Each sequence was assayed against ZNF548 in the same assay as above. Settings: shRNA.

Sequence | sensor-assay potency score (higher = more potent)
TGTCTCACTAGGGTGGACCTTC | -0.0557
TTGTAACCTCTGACACTCCTAC | -0.158
TTTCTGGTGATGAACCAGGTGA | -0.687
AATTCCATTGTGCTCAACCAGG | -1.53
ATTTGTAATCATTTTGTCCAGT | -0.192
